Screens from PubChem.
Most compounds without a hit are left out; they make up all but 10% or so of the library.
JMJD2A Tudor inh – qHTS Assay for Inhibitors of JMJD2A-Tudor Domain; Lysine-specific demethylase 4A (Homo sapiens), O75164; 390,000 tested, 4.4% active; Potency, µM (top dose mostly 114 µM), inactives show at the highest dose activity change, negative = inhibition, hits mostly inhibitors; AlphaScreen JMJD2A-Tudor / H3K4me3 peptide binding; AID 504339, 2011; note: % is set by controls: 0 for no effect and ±100 for the full control effect; nearly all actives have a fitted effect of over 50% in size
Target sequence (O75164 whole entry, looked up, the tested form may be a part): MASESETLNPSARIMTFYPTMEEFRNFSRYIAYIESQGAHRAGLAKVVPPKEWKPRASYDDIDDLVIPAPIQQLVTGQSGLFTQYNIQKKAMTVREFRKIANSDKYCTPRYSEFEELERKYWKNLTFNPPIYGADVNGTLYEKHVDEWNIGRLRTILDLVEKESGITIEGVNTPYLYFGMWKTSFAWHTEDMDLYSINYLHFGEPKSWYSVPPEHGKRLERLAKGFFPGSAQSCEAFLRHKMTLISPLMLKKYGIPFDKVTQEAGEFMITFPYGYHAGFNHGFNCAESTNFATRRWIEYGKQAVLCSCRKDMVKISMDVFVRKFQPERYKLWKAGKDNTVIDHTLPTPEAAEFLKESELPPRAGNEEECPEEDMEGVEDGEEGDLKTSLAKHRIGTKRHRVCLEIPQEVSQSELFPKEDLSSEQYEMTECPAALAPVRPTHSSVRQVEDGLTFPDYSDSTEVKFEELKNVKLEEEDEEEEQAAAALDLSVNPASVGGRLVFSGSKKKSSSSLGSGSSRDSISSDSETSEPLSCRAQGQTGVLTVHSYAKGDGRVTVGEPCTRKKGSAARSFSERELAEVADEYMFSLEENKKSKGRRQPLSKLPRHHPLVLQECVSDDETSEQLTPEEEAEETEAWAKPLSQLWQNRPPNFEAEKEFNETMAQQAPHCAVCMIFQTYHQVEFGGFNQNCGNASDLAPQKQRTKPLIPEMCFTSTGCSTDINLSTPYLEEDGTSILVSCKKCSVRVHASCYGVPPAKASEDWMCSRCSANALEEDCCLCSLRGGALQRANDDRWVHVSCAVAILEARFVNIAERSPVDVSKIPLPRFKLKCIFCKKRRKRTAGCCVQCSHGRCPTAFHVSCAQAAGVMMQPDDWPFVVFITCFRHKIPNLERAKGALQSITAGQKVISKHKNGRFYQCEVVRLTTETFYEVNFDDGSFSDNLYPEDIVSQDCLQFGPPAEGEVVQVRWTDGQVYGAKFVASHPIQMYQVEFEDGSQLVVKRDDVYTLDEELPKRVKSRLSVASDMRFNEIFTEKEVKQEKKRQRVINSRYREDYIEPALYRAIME
L3MBTL1 inh – qHTS Assay for the Inhibitors of L3MBTL1; Potency, µM (top dose mostly 57.1 µM), without a hit: at the highest dose activity, negative = inhibition, usual class: inhibitors; AlphaScreen L3MBTL1–H3K9me1 peptide binding; 230,000 tested, 0.66% active; note: % is set by controls: 0 for no effect and ±100 for the full control effect; nearly all actives have a fitted effect of over 60% in size
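L3MBTL1 50 nM + b-AHA-H3(1-15)K9me1 75 nM, 30 min RT; compound added, 30 min RT; streptavidin donor/Ni-chelate acceptor beads 10 ug/mL each final, 30 min RT dark; AlphaScreen read.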
BAZ2B block – qHTS Assay for Inhibitors of BAZ2B. Potency, µM (highest dose often 114 µM), for inactives: at the highest dose activity change, negative = inhibition, actives largely listed as inhibitors. 360,000 tested, 4.4% active. Bromodomain adjacent to zinc finger domain protein 2B (Homo sapiens), Q9UIF8. AlphaScreen BAZ2B-H3K14Ac peptide displacement. AID 504333, 2011; note: % is set by controls: 0 for no effect and ±100 for the full control effect; nearly all actives have a fitted effect of over 60% in size
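BAZ2B 50 nM plus b-H3(5-23)K14Ac 50 nM, PBS pH 7.4/0.01% Tween-20, 30 min RT; compound added (max 110 uM), 30 min RT; streptavidin donor/Ni-chelate acceptor beads 10 ug/mL final, 20 min dark; AlphaScreen read.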
HP1b chromo inh – HTS for Inhibitors of HP1-beta Chromodomain Interactions with Methylated Histone Tails. 390,000 tested, 0.56% active. Potency, µM (series often up to 114 µM), for inactives: at the highest dose activity change, negative = inhibition, usual class: inhibitors. AlphaScreen HP1-beta / biotin-H3K9me3 peptide binding; note: nearly all actives have a fitted effect of over 70% in size
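AlphaScreen: HP1-beta (50 nM) preformed 30 min with biotin-H3(1-18)K9me3 peptide (50 nM) in PBS pH 7.4, 0.01% Tween-20. Compound added for 30 min at RT, then streptavidin donor/nickel chelate acceptor beads (10 ug/mL) for 30 min.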
G9a inh – qHTS Assay for Inhibitors of Histone Lysine Methyltransferase G9a | G9a H3K9 monomethylation, AlphaScreen, 2 h | Histone-lysine N-methyltransferase EHMT2 (Homo sapiens), Q96KQ7 | 350,000 tested, 8.8% active | Potency, µM (doses to about 102 µM), for inactives: at the highest dose activity, negative = inhibition, actives largely listed as inhibitors; note: % is set by controls: 0 for no effect and ±100 for the full control effect; nearly all actives have a fitted effect of over 75% in size
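Compounds were preincubated with 20 nM G9a for 15 min, after which biotinylated H3K9 peptide (500 nM) and SAM (20 uM) started a 2 h room-temperature reaction. Monomethylated product was quantified by antibody-based AlphaScreen chemiluminescence.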
GLS inh – qHTS for Inhibitors of Glutaminase (GLS) | Glutaminase kidney isoform, mitochondrial (Homo sapiens), O94925 | GLS enzymatic activity, qHTS titration | Potency, µM (titrated, usually from 45.5 µM), for the others: at the top dose activity change, negative = inhibition, most hits filed as inhibitors | 410,000 tested, 0.21% active | AID 624170, 2012; note: % is set by controls: 0 for no effect and ±100 for the full control effect
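Enzyme dispensed in phosphate buffer (45 mM, pH 8.2, 0.02% Tween-20), compounds pinned in, then 1 mM L-glutamine solution and the glutamate oxidase–HRP–Amplex Red mix added; fluorescence read immediately and again after 30 min at room temperature.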
* marks the source's active call; other numbers are inactive results; [ ] = another dose, or the depositor's remark. Calls come from the whole dose curve; as a rule, active = well fitted curve in the direction sought with a large enough effect; inconclusive = small, poorly fitted or top-dose-only effect, or another doubt; inactive = no such curve, though single readings can be large; an effect the other way counts as inactive or inconclusive. Potency is the fitted concentration of half-maximal effect.

How did CCc1ccc(NC(=O)CN(C)S(=O)(=O)c2ccc3c(c2)c(=O)n(C)c(=O)n3C)cc1 do in these assays?
JMJD2A Tudor inh: 5.4%; BAZ2B block: -3.4%; HP1b chromo inh: 33.5%; G9a inh: -4.1%[59 µM]; GLS inh: -12.2%

How did NCCCCC(NC(=O)C1CCCN1C(=O)C1CSSCC(N)C(=O)NC(Cc2ccccc2)C(=O)NC(Cc2ccccc2)C(=O)NC(CCC(N)=O)C(=O)NC(CC(N)=O)C(=O)N1)C(=O)NCC(N)=O (stereo not given) do in these assays?
GLS inh: -1.0%

How did CC(=O)c1c(C)nc2nc(-c3ccccc3)nn2c1C do in these assays?
JMJD2A Tudor inh: -1.9%; BAZ2B block: -9.2%; HP1b chromo inh: 12.6%; G9a inh: 2.2%[59 µM]; GLS inh: 21.0%

How did O=C(CCC1N=C2c3ccccc3N=C(SCc3ccc(Cl)cc3)N2C1=O)N1CCN(c2ccccc2)CC1 (stereo not given) do in these assays?
JMJD2A Tudor inh: -23.6%; BAZ2B block: -25.1%; HP1b chromo inh: 12.6%; G9a inh: 6.4%[59 µM]; GLS inh: 1.3%

What do the screens show for `CC1=CC(=C(c2ccc(N)cc2)c2ccc(N)cc2)C=CC1=N`?
G9a inh: inconclusive; GLS inh: 19.1%

What do the screens show for `CCOc1cc(-c2nnc(NC(=O)c3ccco3)o2)cc(OCC)c1OCC`?
JMJD2A Tudor inh: -24.1%; L3MBTL1 inh: 7.6%; BAZ2B block: 10.0%; HP1b chromo inh: 16.3%; G9a inh: 37.4%[59 µM]; GLS inh: 4.3%

What do the screens show for `CC(CCc1ccccc1)NC(=O)C1CCCN(c2nnc(-n3cccc3)s2)C1` (stereo not given)?
JMJD2A Tudor inh: -35.2%; L3MBTL1 inh: inconclusive; BAZ2B block: 12.4%; HP1b chromo inh: 20.6%; G9a inh: 9.5%[59 µM]; GLS inh: -0.2%

What do the screens show for `O=c1[nH]c2ccc(NS(=O)(=O)c3ccc(Cl)cc3)cc2[nH]1`?
JMJD2A Tudor inh: -7.6%; L3MBTL1 inh: -0.6%; BAZ2B block: -18.1%; HP1b chromo inh: 35.5%; G9a inh: 56.2µM*; GLS inh: 18.6%

What do the screens show for `O=C(Nc1nnc(S(=O)(=O)N2CCCc3ccccc32)s1)c1cccc(Cl)c1`?
JMJD2A Tudor inh: -20.7%; BAZ2B block: -25.3%; HP1b chromo inh: 6.0%; G9a inh: -9.8%[59 µM]; GLS inh: 8.4%

How did O=C(NNc1cc(Br)c(O)c(Br)c1)c1ccccc1 do in these assays?
JMJD2A Tudor inh: 8.91µM*; BAZ2B block: 8.91µM*; HP1b chromo inh: 39.8µM*; G9a inh: 5.01µM*; GLS inh: -1.8%

What do the screens show for `C[C@@](N)(C(=O)O)[C@@H]1C[C@@H]1C(=O)O`?
G9a inh: 18.4%[59 µM]

Results for COc1cccc(C2C(C#N)=C(N)Oc3cc(C)n(Cc4ccco4)c(=O)c32)c1 (stereo not given) ?
JMJD2A Tudor inh: 10.3%; L3MBTL1 inh: -7.7%; BAZ2B block: 10.9%; HP1b chromo inh: 32.8%; G9a inh: 50.1µM*; GLS inh: 13.4%

How did COc1ccc(CC(=O)OCN2C(=O)c3ccccc3C2=O)cc1 do in these assays?
JMJD2A Tudor inh: 11.1%; L3MBTL1 inh: 4.2%; BAZ2B block: 6.3%; HP1b chromo inh: 47.6%; G9a inh: 23.2%[59 µM]; GLS inh: -5.0%

How did Cc1cc(-c2csc(NC(=O)c3ccc(=O)[nH]c3)n2)c(C)n1Cc1ccccc1 do in these assays?
JMJD2A Tudor inh: inconclusive; L3MBTL1 inh: inconclusive; BAZ2B block: -24.9%; HP1b chromo inh: 9.5%; G9a inh: inconclusive; GLS inh: -7.9%

What do the screens show for `CC(=O)N1N=C(c2c(-c3ccccc3)c3cc(Br)ccc3[nH]c2=O)CC1c1ccco1` (stereo not given)?
JMJD2A Tudor inh: -28.3%; L3MBTL1 inh: -7.9%; BAZ2B block: -18.5%; HP1b chromo inh: 39.7%; G9a inh: 50.1µM*; GLS inh: -0.3%
